The campaign covered roughly 5,500 compounds. About 2,000 (36%) were called active. Not shown: some 18% with an inconclusive outcome. The list shows a part of the results. Values without a mark were called inactive. Cut-off read from the data, not from the text of the source: active = normalized growth mostly below about 0.91 (no sharp cut-off); inconclusive = no clear call, values can overlap the other calls; inactive = mostly above about 0.92.
Experiment: chemical genetic growth profiling, strain panel (AID 1159580);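 note: tested at 20 µM; growth read once vehicle control cultures reached saturation at 30 °C; 1 = growth at the plate median or of vehicle wells; lower values mean less growth of the strain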
Details: growth OD

## ClC1=C(Cl)C2(Cl)C3C4C=CC(C4)C3C1(Cl)C2(Cl)Cl (configuration not stated)
S. cerevisiae deletion strains, locus YJR075W, strain HOC1, active compounds read low
  normalized growth: 1.01
S. cerevisiae deletion strains, locus YKL009W, strain mrt4, active compounds read low
  normalized growth: 0.953
S. cerevisiae deletion strains, locus YKL068W, active compounds read low
  normalized growth: 0.996
S. cerevisiae deletion strains, locus YKL085W, strain MDH1 (second series), active compounds read low
  normalized growth: 0.996
S. cerevisiae deletion strains, locus YKL085W, strain MDH1, active compounds read low
  normalized growth: 0.996
S. cerevisiae deletion strains, locus YKL160W, strain elf1, active compounds read low
  normalized growth: 0.998
S. cerevisiae deletion strains, locus YKL190W, strain CNB1, active compounds read low
  normalized growth: 1
S. cerevisiae deletion strains, locus YKR001C, strain vps1, active compounds read low
  normalized growth: 0.998
S. cerevisiae deletion strains, locus YKR026C, strain gcn3, active compounds read low
  normalized growth: 0.997
S. cerevisiae deletion strains, locus YKR091W, strain srl3, active compounds read low
  normalized growth: 0.996
S. cerevisiae deletion strains, locus YLL001W, strain dnm1, active compounds read low
  normalized growth: 0.998
S. cerevisiae deletion strains, locus YLL026W, active compounds read low
  normalized growth: 1
S. cerevisiae deletion strains, locus YLL041C, strain sdh2, active compounds read low
  normalized growth: 0.994
S. cerevisiae deletion strains, locus YLR027C, strain aat2, active compounds read low
  normalized growth: 1.01
S. cerevisiae deletion strains, locus YLR039C, strain RIC1, active compounds read low
  normalized growth: 0.942
S. cerevisiae deletion strains, locus YLR058C, strain SHM2, active compounds read low
  normalized growth: 0.991
S. cerevisiae deletion strains, locus YLR102C, strain apc9, active compounds read low
  normalized growth: 1
S. cerevisiae deletion strains, locus YLR113W, strain HOG1, active compounds read low
  normalized growth: 0.892
S. cerevisiae deletion strains, locus YLR221C, strain rsa3, active compounds read low
  normalized growth: 0.985
S. cerevisiae deletion strains, locus YLR258W, strain gsy2, active compounds read low
  normalized growth: 0.997
S. cerevisiae deletion strains, locus YLR262C, strain YPT6 (second series), active compounds read low
  normalized growth: 0.94
S. cerevisiae deletion strains, locus YLR262C, strain YPT6, active compounds read low
  normalized growth: 0.859
S. cerevisiae deletion strains, locus YLR268W, strain sec22, active compounds read low
  normalized growth: 0.98
S. cerevisiae deletion strains, locus YLR320W, strain mms22, active compounds read low
  normalized growth: 0.994
S. cerevisiae deletion strains, locus YLR330W, strain CHS5, active compounds read low
  normalized growth: 1
S. cerevisiae deletion strains, locus YLR342W, strain FKS1 (second series), active compounds read low
  normalized growth: 0.916
S. cerevisiae deletion strains, locus YLR342W, strain FKS1, active compounds read low
  normalized growth: 0.995
S. cerevisiae deletion strains, locus YLR357W, strain rsc2, active compounds read low
  normalized growth: 1.02
S. cerevisiae deletion strains, locus YLR370C, strain arc18, active compounds read low
  normalized growth: 0.997
S. cerevisiae deletion strains, locus YLR371W, strain rom2, active compounds read low
  normalized growth: 0.981
S. cerevisiae deletion strains, locus YLR384C, strain iki3, active compounds read low
  normalized growth: 0.988
S. cerevisiae deletion strains, locus YLR418C, strain cdc73, active compounds read low
  normalized growth: 0.894
S. cerevisiae deletion strains, locus YML016C, strain PPZ1, active compounds read low
  normalized growth: 0.998
S. cerevisiae deletion strains, locus YML032C, strain rad52, active compounds read low
  normalized growth: 0.976
S. cerevisiae deletion strains, locus YML120C, strain ndi1, active compounds read low
  normalized growth: 1
S. cerevisiae deletion strains, locus YML124C, strain tub3, active compounds read low
  normalized growth: 0.984
S. cerevisiae deletion strains, locus YMR058W, strain fet3, active compounds read low
  normalized growth: 0.999
S. cerevisiae deletion strains, locus YMR078C, strain ctf18, active compounds read low
  normalized growth: 0.979
S. cerevisiae deletion strains, locus YMR125W, strain sto1, active compounds read low
  normalized growth: 1
S. cerevisiae deletion strains, locus YMR129W, active compounds read low
  normalized growth: 0.998
S. cerevisiae deletion strains, locus YMR205C, strain PFK2, active compounds read low
  normalized growth: 0.99
S. cerevisiae deletion strains, locus YMR223W, strain ubp8, active compounds read low
  normalized growth: 0.949
S. cerevisiae deletion strains, locus YMR231W, strain pep5, active compounds read low
  normalized growth: 0.982
S. cerevisiae deletion strains, locus YMR263W, strain SAP30, active compounds read low
  normalized growth: 0.999
S. cerevisiae deletion strains, locus YMR307W, strain GAS1, active compounds read low
  normalized growth: 1.07
S. cerevisiae deletion strains, locus YNL067W, strain RPL9B, active compounds read low
  normalized growth: 1
S. cerevisiae deletion strains, locus YNL071W, strain lat1, active compounds read low
  normalized growth: 1.01
S. cerevisiae deletion strains, locus YNL128W, strain TEP1, active compounds read low
  normalized growth: 0.992
S. cerevisiae deletion strains, locus YNL153C, strain GIM3, active compounds read low
  normalized growth: 1.01
S. cerevisiae deletion strains, locus YNL183C, strain NPR1, active compounds read low
  normalized growth: 0.951
S. cerevisiae deletion strains, locus YNL209W, strain ssb2, active compounds read low
  normalized growth: 0.997
S. cerevisiae deletion strains, locus YNL233W, strain BNI4, active compounds read low
  normalized growth: 0.986
S. cerevisiae deletion strains, locus YNL248C, strain rpa49, active compounds read low
  normalized growth: 1.01
S. cerevisiae deletion strains, locus YNL250W, strain rad50, active compounds read low
  normalized growth: 0.99
S. cerevisiae deletion strains, locus YNL271C, strain bni1, active compounds read low
  normalized growth: 0.99
S. cerevisiae deletion strains, locus YNL298W, strain CLA4, active compounds read low
  normalized growth: 0.981
S. cerevisiae deletion strains, locus YNL307C, strain MCK1, active compounds read low
  normalized growth: 0.48 (active)
S. cerevisiae deletion strains, locus YNL322C, strain KRE1 (second series), active compounds read low
  normalized growth: 0.97
S. cerevisiae deletion strains, locus YNL322C, strain KRE1, active compounds read low
  normalized growth: 1
S. cerevisiae deletion strains, locus YNR049C, strain mso1, active compounds read low
  normalized growth: 0.995
S. cerevisiae deletion strains, locus YNR052C, strain pop2, active compounds read low
  normalized growth: 0.979
S. cerevisiae deletion strains, locus YOL006C, strain TOP1, active compounds read low
  normalized growth: 0.969
S. cerevisiae deletion strains, locus YOL012C, strain htz1
  normalized growth: 1.09
S. cerevisiae deletion strains, locus YOL147C, strain pex11, active compounds read low
  normalized growth: 0.996
S. cerevisiae deletion strains, locus YOR001W, strain rrp6, active compounds read low
  normalized growth: 0.993
S. cerevisiae deletion strains, locus YOR061W, strain CKA2, active compounds read low
  normalized growth: 1
S. cerevisiae deletion strains, locus YOR069W, strain VPS5, active compounds read low
  normalized growth: 0.996
S. cerevisiae deletion strains, locus YOR070C, strain gyp1, active compounds read low
  normalized growth: 0.982
S. cerevisiae deletion strains, locus YOR080W, strain dia2, active compounds read low
  normalized growth: 0.989
S. cerevisiae deletion strains, locus YOR083W, strain WHI5, active compounds read low
  normalized growth: 0.991
S. cerevisiae deletion strains, locus YOR106W, strain vam3, active compounds read low
  normalized growth: 0.97
S. cerevisiae deletion strains, locus YOR136W, strain idh2, active compounds read low
  normalized growth: 0.98
S. cerevisiae deletion strains, locus YOR144C, strain elg1, active compounds read low
  normalized growth: 0.991
S. cerevisiae deletion strains, locus YOR184W, strain ser1, active compounds read low
  normalized growth: 0.911
S. cerevisiae deletion strains, locus YOR231W, strain MKK1, active compounds read low
  normalized growth: 1.04
S. cerevisiae deletion strains, locus YOR265W, strain rbl2, active compounds read low
  normalized growth: 0.991
S. cerevisiae deletion strains, locus YOR270C, strain vph1, active compounds read low
  normalized growth: 0.967
S. cerevisiae deletion strains, locus YOR290C, strain snf2, active compounds read low
  normalized growth: 0.991
S. cerevisiae deletion strains, locus YOR316C, strain cot1, active compounds read low
  normalized growth: 1
S. cerevisiae deletion strains, locus YPL051W, strain arl3, active compounds read low
  normalized growth: 1.01
S. cerevisiae deletion strains, locus YPL055C, strain LGE1, active compounds read low
  normalized growth: 0.99
S. cerevisiae deletion strains, locus YPL078C, strain atp4, active compounds read low
  normalized growth: 1
S. cerevisiae deletion strains, locus YPL106C, strain sse1, active compounds read low
  normalized growth: 1
S. cerevisiae deletion strains, locus YPL240C, strain hsp82, active compounds read low
  normalized growth: 1
S. cerevisiae deletion strains, locus YPL241C, strain CIN2, active compounds read low
  normalized growth: 1.01
S. cerevisiae deletion strains, locus YPL256C, strain CLN2, active compounds read low
  normalized growth: 1.04
S. cerevisiae deletion strains, locus YPR119W, strain clb2, active compounds read low
  normalized growth: 0.987
S. cerevisiae deletion strains, locus YPR141C, strain kar3, active compounds read low
  normalized growth: 0.982
S. cerevisiae deletion strains, locus YPR163C, strain tif3, active compounds read low
  normalized growth: 0.981
S. cerevisiae deletion strains, locus YPR167C, strain met16, active compounds read low
  normalized growth: 0.977
S. cerevisiae deletion strains, strain wtn01, active compounds read low
  normalized growth: 0.983
S. cerevisiae strains, strain wild type, active compounds read low
  normalized growth: 1.01

Source: PubChem BioAssay AID1159580 (chemical genetic matrix, 2015)
